Assay outcomes as filed in PubChem.
The full list was thinned out, with hits kept by preference.
ROS inducer – cancer cell ROS induction; 46,000 tested, 2% active; U2OS ROS induction, H2DCF-DA fluorescence; ROS induction (% of piperlongumine), % at 10 µM; in the data active = ROS induction above about 79%, passing the limit was not always enough
Hits are given with their value; – = inactive.

SMILES	ROS inducer
COC(=O)CCCCCCC(=O)N/N=C/c1ccc(O)c(F)c1	–
C[C@H]1CN([C@@H](C)CO)C(=O)Cc2cc(NS(=O)(=O)c3cccs3)ccc2O[C@H]1CN(C)Cc1ccc(-c2ccccc2)cc1	–
O=C(NCc1ccccn1)c1cc2nc(-c3ccccc3)cc(-c3ccccc3)n2n1	141
C[C@H](CO)N1C[C@H](C)[C@H](CN(C)S(=O)(=O)c2ccc(F)cc2)Oc2ccc(NC(=O)Nc3ccc(C(F)(F)F)cc3)cc2CC1=O	85
C[C@@H]1CN([C@@H](C)CO)C(=O)Cc2cc(NS(C)(=O)=O)ccc2O[C@@H]1CN(C)Cc1ccc(Oc2ccccc2)cc1	–
C=CC[C@@]12C[C@@H](OC)C(=O)C(OC)=C1O[C@H](c1ccc3c(c1)OCO3)[C@H]2C	–
Cc1ccccc1NC(=O)COc1ccc(C)c([N+](=O)[O-])c1	114
C[C@H](CO)N1C[C@H](C)[C@H](CN(C)C(=O)Nc2ccc(F)cc2)Oc2ncc(-c3cccc(F)c3)cc2C1=O	–
Cc1ccc(S(=O)(=O)Nc2cc(S(=O)(=O)c3ccc(C)cc3)c(O)c3ccccc23)cc1	–
C[C@@H]1CN([C@H](C)CO)C(=O)c2cccc(NC(=O)Nc3ccccc3)c2O[C@@H]1CN(C)Cc1ccc(-c2ccccc2)cc1	–
CC(=O)c1ccc(NC(=O)CSc2ncnc3c2sc2nc4c(cc23)COC(C)(C)C4)cc1	–
CC1CCN(c2c(S(=O)(=O)c3ccccc3)cnc3ccccc23)CC1	–
CC(C)NC(=O)N(C)C[C@@H]1OCCCC[C@@H](C)Oc2ccc(NS(=O)(=O)c3ccc(Cl)cc3)cc2C(=O)N([C@H](C)CO)C[C@@H]1C	–
C[C@@H]1CN([C@H](C)CO)C(=O)c2cccc(NS(=O)(=O)c3cccs3)c2O[C@H]1CN(C)S(=O)(=O)c1ccc(F)cc1	–
C[C@H]1CN([C@@H](C)CO)C(=O)Cc2cc(NS(C)(=O)=O)ccc2O[C@@H]1CN(C)Cc1ccccc1	131
O=C(O)CSc1nc2ccccc2n1CC(=O)O	–
C[C@@H]1CN([C@H](C)CO)C(=O)Cc2cc(NC(=O)Nc3ccccc3)ccc2O[C@H]1CN(C)S(=O)(=O)c1cn(C)cn1	–
CC(=O)OCC(=O)[C@@]1(O)CCC2C3CC[C@@H]4C[C@H](OC(C)=O)CC[C@]4(C)C3C(=O)C[C@@]21C (stereo not given in full)	–
O=C(CSc1nnc(-c2ccccc2)n1-c1ccccc1)Nc1ccc(Br)cc1	–
C=C1C(=O)O[C@H]2C3=C(C)CCC[C@]3(C)C(=O)C[C@@H]12	84
COc1cccc(OCCNC(=O)c2cccc3ccccc23)c1	–
Fc1ccc(-n2nnc3c(SCc4ccc(C(F)(F)F)cc4)ncnc32)cc1	–
CC1CC(=O)c2cc(O)c(O)cc2C1 (stereo not given)	–
Cc1ccc(-n2nnc3c(SCC(=O)N4CCCC4)ncnc32)cc1	134
C[C@H](CO)N1C[C@H](C)[C@H](CN(C)Cc2ccc3c(c2)OCO3)Oc2ccc(NC(=O)CCN3CCOCC3)cc2C1=O	–
SMILES	ROS inducer
O=C(NCc1ccccn1)c1cc(-c2ccccc2)on1	–
CCNS(=O)(=O)c1ccc2c(c1)C(=O)c1cc(S(=O)(=O)NCC)ccc1-2	–
Cc1cccc(NC(=O)c2cc(NC(=O)CCC(=O)O)ccc2N2CCOCC2)c1	–
Cc1c(C(=O)O)sc2nc(SCC(=O)Nc3ccccc3C(F)(F)F)[nH]c(=O)c12	–
CCCCN1C(C)=NC(C(F)(F)F)(C(F)(F)F)C2=C1CC(C)(C)CC2=O	120
C[C@@H]1CN([C@H](C)CO)C(=O)c2cccc(N(C)C)c2O[C@H]1CN(C)S(=O)(=O)c1ccc(F)cc1	–
C[C@H](CO)N1C[C@H](C)[C@@H](CN(C)Cc2ccc(Oc3ccccc3)cc2)Oc2ccc(NS(=O)(=O)c3cccs3)cc2C1=O	93
C=C1C(=O)OC2CC3(C)CCC=C(CO)C3CC12 (stereo not given)	–
Cc1cc(C(F)(F)F)c2c(n1)sc1c(=O)[nH]c(C)nc12	95
C[C@H](CO)N1C[C@H](C)[C@@H](CN(C)C(=O)Nc2ccc(C(F)(F)F)cc2)Oc2ccc(NC(=O)Nc3ccc4c(c3)OCO4)cc2C1=O	–
CC1=C(C(=O)Nc2ccc(C(=O)NCc3ccc4c(c3)OCO4)cc2)SCCO1	–
COc1cc(C)c(Br)cc1S(=O)(=O)NCCN1CCOCC1	142
O=C(N/N=C/c1ccc(Oc2ccccc2)cc1)c1ccccc1O	–
Cc1c(C(=O)O)oc2ccc(S(=O)(=O)NCCC(C)C)cc12	–
O=C(N/N=C/c1ccc(N(c2ccccc2)c2ccccc2)cc1)c1ccccn1	–
CCOc1ccc(C2=NCCNC3=C2C(c2ccccc2)N(c2ccccc2)C3=O)cc1 (stereo not given)	–
COc1ccc(S(=O)(=O)N(C)C[C@@H]2Oc3ccc(NC(=O)Nc4ccc(F)cc4)cc3CC(=O)N([C@H](C)CO)C[C@H]2C)cc1	–
O=C1NC(=O)N(c2ccccc2F)C(=O)/C1=C/c1cn(CC(=O)N2CCCC2)c2ccccc12	100
CC(C)COc1ccc2c3c(c(=O)oc2c1)CCCC3	–
COc1ccc(S(=O)(=O)Nc2ccc3c(c2)CC(=O)N([C@@H](C)CO)C[C@H](C)[C@@H](CN(C)S(=O)(=O)c2ccccc2)O3)cc1	–
CCOc1ccc(Nc2nc(N3CCCCC3)nc(N3CCCCC3)n2)cc1	–
C[C@@H]1CN([C@H](C)CO)C(=O)c2cccc(NS(=O)(=O)c3ccccc3)c2O[C@@H]1CN(C)CC1CCCCC1	–
NC(=O)CSc1cn(CC(=O)N2CCOCC2)c2ccccc12	–
COc1ccc(NC(=O)Nc2ccc3c(c2)C(=O)N([C@@H](C)CO)C[C@@H](C)[C@H](CN(C)S(=O)(=O)c2ccc(F)cc2)O3)cc1	–
Cc1ccc2nc(-c3cccc(NC(=O)COc4ccccc4)c3C)oc2c1	–
SMILES	ROS inducer
CSc1nnc2c(n1)OC(C)Nc1ccccc1-2 (stereo not given)	–
C[C@@H]1CCCCO[C@H](CN(C)C(=O)CCCN(C)C)[C@@H](C)CN([C@H](C)CO)C(=O)c2cc(NC(=O)C3CCCCC3)ccc2O1	104.7
C=C1C(=O)O[C@@H]2C=C(C)[C@@H]3CC[C@@](C)(O)[C@@H]3C[C@H]12	–
Cc1ccc(NC(=O)CSc2nnc(-c3ccc(C(C)(C)C)cc3)o2)c(C)c1	–
CCc1ccc(Sc2cc(C(=O)NC3CC3)c3ccccc3n2)cc1	–
COc1ccc(NS(=O)(=O)c2cc(Br)cnc2N)cc1	–
C=CCn1cc(C=C2C(=O)OC3(CCCC3)OC2=O)c2ccccc21	–
COc1ccc2nc(SCC(=O)Nc3cccc(C(F)(F)F)c3)[nH]c2c1	–
Cc1noc(C)c1S(=O)(=O)Nc1ccc2c(c1)C(=O)N([C@H](C)CO)C[C@H](C)[C@H](CN(C)Cc1ccncc1)O2	–
Cc1ncc([N+](=O)[O-])n1CC(=O)N(C)c1ccccc1	–
Cc1noc(C)c1S(=O)(=O)Nc1cccc2c1O[C@@H](CN(C)S(=O)(=O)c1ccccc1)[C@@H](C)CN([C@@H](C)CO)C2=O	–
Cc1ccc(CN(CC(=O)O)S(=O)(=O)c2ccc(Br)cc2)cc1	–
COc1ccc(N(C(=O)C2CCCCC2)S(=O)(=O)c2cc(OC)ccc2OC)cc1	–
CCCN1C(=O)C(NS(=O)(=O)c2ccc(NC(C)=O)cc2)(C(F)(F)F)C2=C1CC(C)(C)CC2=O (stereo not given)	–
O=P1(N2CCN(c3ccc(Cl)cc3)CC2)COc2ccccc2OC1	–
CC(=O)Nc1ccccc1NC(=O)COc1ccc([N+](=O)[O-])cc1	–
COc1ccc(NC(=O)C(=O)NCc2cccnc2)cc1OC	–
C[C@@H]1CCCCO[C@H](CN(C)C(=O)CCCN(C)C)[C@@H](C)CN([C@H](C)CO)C(=O)c2cc(NS(=O)(=O)c3ccc(Cl)cc3)ccc2O1	99.4
CC1(C)Cc2nc(-c3ccccc3)nc(SCC(=O)Nc3ccc(Br)cc3)c2CO1	113
